The results in this text go back to PubChem BioAssay (NCI).

This assay is described as follows: NCI Yeast Anticancer Drug Screen. Data for the mlh1 strain (AID 171).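 Further: 0% = growth of vehicle-treated control cultures of the same strain.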 Particulars: S. cerevisiae mlh1 strain growth inhibition, active compounds read high. On the procedure: Growth inhibition of yeast strains with defined genetic alterations is measured as a screen for potential anti-cancer activity. Selected strains with alterations in DNA damage repair or cell cycle control were exposed to compounds and growth inhibition was measured relative to vehicle treated controls. The strain used in this assay is mlh1

Compounds without any hit were thinned out: in the full panel of roughly 79,000, 15% have a hit. Unmarked numbers belong to inactive results. The source made the active and inactive calls. No stated cut-off is given here; in the data, active means growth inhibition above about 70%; inactive means the rest.

On to `CC[C@@]1(O)C(=O)OCc2c1cc1n(c2=O)Cc2cc3c(NC(=O)CN)cccc3nc2-1`, for which the growth inhibition is -5% (at 1.2 µM); -3% (at 3.7 µM); -3% (at 11.0 µM); -6% (at 33.0 µM); 2% (at 100.0 µM).

Take `Oc1cccnc1[Se]`: the growth inhibition (at 1.2 µM) is -2%; the growth inhibition (at 3.7 µM) is 2%; the growth inhibition (at 11.0 µM) was 11%; the growth inhibition (at 33.0 µM) is 98% (active); the growth inhibition (at 100.0 µM) was 99% (active).

`Nc1nc(N)c2c(Cl)c(CNc3ccc(C(=O)NC(CC(=O)O)C(=O)O)cc3)ccc2n1` (stereo not given): the growth inhibition (at 1.2 µM) is 16%; the growth inhibition (at 3.7 µM) was 12%; the growth inhibition (at 11.0 µM) is 1%; the growth inhibition (at 33.0 µM) is 25%; the growth inhibition (at 100.0 µM) is 44%.

Regarding `OC1(c2ccccc2)CC2CCC(C1)N2CCCC(O)(c1ccccc1)c1ccccc1` (stereo not given), the growth inhibition is 1% (at 1.2 µM); 1% (at 3.7 µM); 3% (at 11.0 µM); 23% (at 33.0 µM); 80% (active) (at 100.0 µM).

As to `CC[PH+](CC)CC.CC[PH+](CC)CC.[Au]`, the growth inhibition is 30% (at 1.2 µM); 49% (at 3.7 µM); 41% (at 11.0 µM); 54% (at 33.0 µM); 99% (active) (at 100.0 µM).

In the case of `CCC1(O)C(=O)OCc2c1cc1n(c2=O)Cc2cc3cc(Cl)ccc3nc2-1` (stereo not given), the growth inhibition (at 1.2 µM) is 3%; the growth inhibition (at 3.7 µM) is 8%; the growth inhibition (at 11.0 µM) is 36%; the growth inhibition (at 33.0 µM) is 65%; the growth inhibition (at 100.0 µM) is 74% (active).

For `C[C@]12CCC3[C@@H](CC[C@@H]4c5nonc5CC[C@]34C)C1CCC2=O` (stereo not given in full), the growth inhibition (at 1.2 µM) is 8%; the growth inhibition (at 3.7 µM) was 11%; the growth inhibition (at 11.0 µM) is 29%; the growth inhibition (at 33.0 µM) is 80% (active); the growth inhibition (at 100.0 µM) was 86% (active).

As for `O=C(O)C1C2C=CC(C2)C1c1ccccc1` (stereo not given), the growth inhibition runs as follows: (at 1.2 µM) -1%; (at 3.7 µM) 0%; (at 11.0 µM) 1%; (at 33.0 µM) 0%; (at 100.0 µM) 11%.
